The structures appear in SMILES notation. Values without a mark were called inactive. The source made the active and inactive calls.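 How the source made its calls: active means viability at or below 21.59%, 3 SD under the median of tested compounds; inactive means the rest.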

The nature of the assay: growth suppression of PTEN-null HCT116 cells, cell-based, validation, diverse DP compound set (AID 999).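 Further: 100% = median luminescence of untreated cell control wells and 0% = no signal.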 The note with it: CellTiter-Glo, 60 h, at 10 µM, stronger effect = lower value. In general terms: Cellular ATP, detected with luciferase, serves as a proxy for viable cell number.
As usually defined, the viability is a read-out of living cells in per cent, often relative to untreated cells. Consider `C[C@@H]1CC[C@]2(C(=O)O)CC[C@]3(C)C(=CCC4[C@@]5(C)C[C@@H](O)[C@H](O)[C@@](C)(CO)C5[C@H](O)C[C@]43C)C2[C@H]1C` (stereo not given in full), for which the viability was 84.7%.

As for `CCN(CC)C(=S)SSC(=S)N(CC)CC`, the viability was 89.6%. Then `C=C(C)C1CC=C(C)C(O)C1` (stereo not given), with 89.2%. Turning to `C=C1OC(CO)(n2cnc3c(N)ncnc32)C(O)C1O` (stereo not given), the viability was 92.8%. Then `CC(=O)[C@H]1[C@H](C#N)CC2C3CC=C4C[C@@H](O)CCC4(C)C3CCC21C` (stereo not given in full), with 94.8%; and `O=C(O)c1ccccc1O`, with 98.7%; and `CN1C2CCC1CC(OC(=O)C(CO)c1ccccc1)C2` (stereo not given), with 94.2%. The same measure for `CC1(COc2ccc(CC3SC(=O)NC3=O)cc2)CCCCC1` (stereo not given): 95.3%; for `NCCNS(=O)(=O)c1cccc2c(Cl)cccc12`: 94.3%; for `CCCCCCCCCCCCCCCC(=O)OCC(O)C1OC(=O)C(O)=C1O` (stereo not given): 101%. Then `COc1ccc(CC(N)C(=O)N[C@H]2[C@@H](O)[C@H](n3cnc4c(N(C)C)ncnc43)O[C@@H]2CO)cc1` (stereo not given in full), with 5.97% (active). With `Nc1c2c(nc3ccccc13)CCCC2`, the viability was 107%.

Take `COc1ccc(Cl)cc1C(=O)NCCc1ccc(S(=O)(=O)NC(=O)NC2CCCCC2)cc1`: the viability was 107%. Then `C[C@H](CCC(=O)O)[C@H]1CC[C@H]2[C@@H]3CC[C@@H]4C[C@H](O)CC[C@]4(C)[C@H]3CC[C@]12C`, with 97.2%.

Regarding `CC[C@@]1([C@@H]2O[C@@H]([C@H]3O[C@@](O)(CO)[C@H](C)C[C@@H]3C)C[C@@H]2C)CC[C@H]([C@]2(C)CC[C@]3(C[C@H](O)[C@@H](C)[C@@H]([C@@H](C)[C@@H](OC)C(C)C(=O)O)O3)O2)O1` (stereo not given in full), the viability is 63.5%. Then `COc1cc(-c2ccc(=O)[nH]n2)ccc1OC(F)F`, with 94.7%. On to `O=C(c1ccc(F)cc1)C1CCN(CCn2c(=O)[nH]c3ccccc3c2=O)CC1`, for which the viability is 94.8%. The same measure for `COC(=O)c1cc2c(s1)-c1ccccc1OC2`: 97.4%. The same measure for `CO[C@@H]1[C@@H](OC(N)=O)[C@@H](O)[C@H](Oc2ccc3c(O)c(NC(=O)c4ccc(O)c(CC=C(C)C)c4)c(=O)oc3c2C)OC1(C)C`: 88%; for `O=C(c1ccc(OCCN2CCCCC2)cc1)c1c(-c2ccc(O)cc2)sc2cc(O)ccc12`: 61.1%. With `CO/N=C(\C(=O)N[C@@H]1C(=O)N2C(C(=O)O)=C(COC(C)=O)CS[C@H]12)c1csc(N)n1`, the viability is 89.4%. Then `COc1ccc2c(c1)c(CC(=O)O)c(C)n2C(=O)c1ccc(Cl)cc1`, with 105%; and `CCOC(=O)C(C)(C)Oc1ccc(Cl)cc1`, with 100%.

As to `C[C@@H]1CC[C@]2(C(=O)O)CC[C@]3(C)C(=CCC4[C@@]5(C)C[C@@H](O)[C@H](O)[C@@](C)(CO)C5CC[C@]43C)C2[C@H]1C` (stereo not given in full), the viability is 94.3%. The same measure for `C[C@@]12C=Cc3occc3C1CC[C@@]13C[C@@H](CCC12)[C@@](O)(CO)C3` (stereo not given in full): 93.5%; for `C[C@]12CC[C@@H]3c4ccc(O)cc4CC[C@H]3[C@@H]1CC[C@H]2O`: 93.3%; for `COc1ccc2nc(S(=O)Cc3ncc(C)c(OC)c3C)[nH]c2c1` (stereo not given): 92.7%. Then `O=C1OC(c2cc(I)c(O)c(I)c2)(c2cc(I)c(O)c(I)c2)c2ccccc21`, with 93.5%. The same measure for `C[C@]12CCC(=O)C=C1CC[C@@H]1[C@@H]2[C@@H](O)C[C@@]2(C)[C@H]1CC[C@]2(O)C(=O)CO`: 99.2%; for `C/C(=C\CNc1ncnc2c1ncn2[C@@H]1O[C@H](CO)[C@@H](O)[C@H]1O)CO`: 91.5%.

Values taken from PubChem BioAssay AID999 (SRMLSC, 2007).
